Test results as given in PubChem BioAssay AID1345085 (National Center for Advancing Translational Sciences (NCATS), 2018).
Results filed as inconclusive are left out. Unmarked numbers belong to inactive results. Calls of active or inactive are those of the source. The call rests on the fitted dose curve; in most records, active means well fitted cell-killing curve with a large enough effect; inconclusive means small, poorly fitted or top-dose-only effect, or effect the other way; inactive means no such curve, though single readings can be large or run the other way.

Each compound was assayed on Hek293T (assay: Confirmatory qHTS for gynecologic anti-cancer compounds from libraries of approved drugs and bioactive compounds). Conditions: gynecologic cancer cell panel viability, ATPlite luminescence, 48 h; series mostly up to 57.6 µM.
In short: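 Cells (1,000/well) were plated, left 16 h at 37 C/5% CO2, then given compound at 11 concentrations (1:3) from 57.5 uM to 0.977 nM for 48 h. ATPlite luminescence after 15 min at room temperature gave IC50 values.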
Further: nearly all actives have a fitted effect of over 55% in size.
On the % scale 0 is the no-effect control and ±100 the full control effect; potency means the concentration at half of the fitted maximal effect.

**Q.** How did the Potency turn out when `CC[C@H](CC#N)OC(=O)N[C@@H](C)c1cccc(NC(=O)Nc2ccc(-c3cnco3)c(OC)c2)c1` was run?
**A.** 0.0769 µM (active)

**Q.** How did the Potency turn out when `CC(C)c1nn(-c2c(Cl)cccc2Cl)c2nc(Cc3ccc(OCCO)cc3)[nH]c(=O)c12` was run?
**A.** 0.0306 µM (active)

**Q.** `CN(C)CC/C=C1\c2ccccc2COc2ccccc21` was tested. Which Potency did it give?
**A.** inactive

**Q.** How did the Potency turn out when `COc1cc2c(c(OC)c1OC)-c1ccc(OC)c(=O)cc1[C@@H](NC(C)=O)CC2` was run?
**A.** inactive

**Q.** With `CCN(CC)CCOc1ccc(/C(=C(\Cl)c2ccccc2)c2ccccc2)cc1` as the compound, how does the Potency read?
**A.** 126 µM (active)

**Q.** How did the Potency turn out when `CNC(=O)c1nn(C)c2c1C(C)(C)Cc1cnc(Nc3ccc(N4CCN(C)CC4)cc3)nc1-2` was run?
**A.** 4.32 µM (active)

**Q.** Which Potency does the source give for `CN1CCN(Cc2ccc(NC(=O)Nc3ccc(Oc4cc(NC(=O)C5CC5)ncn4)cc3)cc2C(F)(F)F)CC1` here?
**A.** 7.69 µM (active)

**Q.** How did the Potency turn out when `Cc1cnc(Nc2cccc(CN3CCOCC3)c2)nc1Nc1cccc(S(=O)(=O)NC(C)(C)C)c1` was run?
**A.** inactive

**Q.** `O=C(c1ccc(/C=C/c2n[nH]c3ccccc23)cc1)N1CCNCC1` was tested. Which Potency did it give?
**A.** 21.7 µM (active)

**Q.** With `COc1ccc(-c2nc3ccc(C4=NNC(=O)CC4C)cc3[nH]2)cc1` (stereo unspecified) as the compound, how does the Potency read?
**A.** 2.17 µM (active)

**Q.** Which Potency does the source give for `CN(C)C(CCOc1cccc2ccccc12)c1ccccc1` (stereo unspecified) here?
**A.** inactive

**Q.** With `Cc1nc(Nc2n[nH]c3c2CN(C(=O)NC(CN(C)C)c2ccccc2)C3(C)C)c2sccc2n1` (stereo unspecified) as the compound, how does the Potency read?
**A.** 9.68 µM (active)

**Q.** `O=C(c1ccc(F)c(F)c1Nc1ccc(I)cc1F)N1CC(O)([C@@H]2CCCCN2)C1` was tested. Which Potency did it give?
**A.** 24.3 µM (active)

**Q.** `Cc1ccc(-n2[nH]c(C)c(N=Nc3cccc(-c4cccc(C(=O)O)c4)c3O)c2=O)cc1C` was tested. Which Potency did it give?
**A.** inactive

**Q.** How did the Potency turn out when `CN(NC(=O)CC(=O)NN(C)C(=S)c1ccccc1)C(=S)c1ccccc1` was run?
**A.** 0.0611 µM (active)

**Q.** For `Cc1ccn(-c2ccc(-c3ncco3)cc2)c(=O)c1-c1ccc2nc(N)ncc2c1`, which Potency is on record?
**A.** inactive

**Q.** With `CCC1C(=O)N(C)c2cnc(Nc3ccc(C(=O)NC4CCC(N5CCN(CC6CC6)CC5)CC4)cc3OC)nc2N1C(C)C` (stereo unspecified) as the compound, how does the Potency read?
**A.** 0.0611 µM (active)

**Q.** With `CCCCc1oc2ccccc2c1C(=O)c1cc(I)c(OCCN(CC)CC)c(I)c1` as the compound, how does the Potency read?
**A.** 79.4 µM (active)

**Q.** `NC(=O)c1ccc2nc(-c3ccc(Oc4ccc(Cl)cc4)cc3)[nH]c2c1` was tested. Which Potency did it give?
**A.** 0.0217 µM (active)

**Q.** `CN(C)/N=N/c1nc[nH]c1C(N)=O` was tested. Which Potency did it give?
**A.** inactive

**Q.** With `CC[C@@]1(O)C(=O)OCc2c1cc1n(c2=O)Cc2cc3cc(O)ccc3nc2-1` as the compound, how does the Potency read?
**A.** 0.385 µM (active)

**Q.** `CC(=O)c1cnc2ccc(-c3cc(Cl)c(O)c(Cl)c3)nc2c1NC1CCC(CN(C)C)CC1` (stereo unspecified) was tested. Which Potency did it give?
**A.** 0.0352 µM (active)

**Q.** Which Potency does the source give for `Cc1cnc(Nc2ccc(CN3CCOCC3)cc2)nc1Nc1cccc(S(=O)(=O)NC(C)(C)C)c1` here?
**A.** 17.2 µM (active)

**Q.** Which Potency does the source give for `CC(C)C[C@H](NC(=O)[C@H](Cc1ccccc1)NC(=O)c1cnccn1)B(O)O` here?
**A.** 0.0306 µM (active)

**Q.** For `CC[C@@]1(O)C(=O)OCc2c1cc1n(c2=O)Cc2c-1nc1ccccc1c2/C=N/OC(C)(C)C`, which Potency is on record?
**A.** 0.172 µM (active)

**Q.** With `CC(C)CC(=O)Nc1n[nH]c2c1CN(C(=O)C1CCN(C)CC1)C2(C)C` as the compound, how does the Potency read?
**A.** 1.37 µM (active)

**Q.** With `Nc1nccc(Oc2ccc(NC(=O)c3c[nH]cc(-c4ccc(F)cc4)c3=O)cc2F)c1Cl` as the compound, how does the Potency read?
**A.** 13.7 µM (active)

**Q.** For `Nc1ccc(C(=O)Nc2cccc(-c3nc(N4CCOCC4)c4oc5ncccc5c4n3)c2)cn1`, which Potency is on record?
**A.** inactive

**Q.** Which Potency does the source give for `Cc1ccccc1C(OCCN(C)C)c1ccccc1` (stereo unspecified) here?
**A.** inactive

**Q.** `Cn1c(=O)c(-c2c(Cl)cccc2Cl)cc2cnc(Nc3cccc(C(=O)O)c3)nc21` was tested. Which Potency did it give?
**A.** inactive

**Q.** `Cc1ccc(C(=O)Nc2ccc(CN3CCN(C)CC3)c(C(F)(F)F)c2)cc1C#Cc1cnc2cccnn12` was tested. Which Potency did it give?
**A.** 17.2 µM (active)

**Q.** Which Potency does the source give for `Cc1c(C)n(Cc2ccc(-c3ccccc3C(=O)O)cc2)c2ccc(C(=O)N[C@@H](C)c3ccc([N+](=O)[O-])cc3)cc12` here?
**A.** inactive

**Q.** With `CC(=O)O[C@H]1C(=O)[C@@]2(C)[C@H]([C@H](OC(=O)c3ccccc3)[C@]3(O)C[C@H](OC(=O)[C@H](O)[C@@H](NC(=O)c4ccccc4)c4ccccc4)C(C)=C1C3(C)C)[C@]1(OC(C)=O)CO[C@@H]1C[C@@H]2O` as the compound, how does the activity change, negative = viability loss read?
**A.** 4.91% [at 10.7 µM]

**Q.** `NC(=O)c1cnc(-c2ccc(C3(N)CCC3)cc2)c(-c2ccccc2)c1` was tested. Which Potency did it give?
**A.** 21.7 µM (active)

**Q.** With `COc1cc2c(Nc3ccc(NC(=O)c4ccccc4)cc3)ncnc2cc1OCCCN1CCOCC1` as the compound, how does the Potency read?
**A.** 24.3 µM (active)

**Q.** For `COc1cc(Nc2ncc3c(n2)-c2ccc(Cl)cc2C(c2c(F)cccc2OC)=NC3)ccc1C(=O)O`, which Potency is on record?
**A.** inactive
